Source: PubChem (National Center for Advancing Translational Sciences (NCATS))
CHX counter: affects cycloheximide protein synthesis inhibition readout, counter-screen; cell reporter, cycloheximide protein synthesis inhibition counterscreen; max response, %; hit rate 12% among 300,000; in the data active = max response mostly above about 13%, no sharp cut-off; inactive = mostly below about 14%; note: read at 38.3 µM for the half of the compounds with a filed dose
Shiga inhibitor: Shiga toxin inhibition. hit rate 9.2% among 290,000. Vero cells, Shiga toxin protein synthesis inhibition reporter. inhibition, % at 38.7 µM; in the data active = inhibition mostly above about 28%, no sharp cut-off; inactive = mostly below about 43%
Pf growth 48h: P. falciparum growth inhibition at 48 hours (one generation) | P. falciparum luciferase growth in erythrocytes, 48 h | AID 504832 | Potency, µM (titrated, usually from 28.7 µM), actives largely listed as inhibitors | hit rate 5.9% among 310,000
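Luminescence readout; reporter = integrated firefly luciferase in P. falciparum. RBC culture at 2% hematocrit, 0.1% parasitemia final, 37 C/5% CO2; decreased signal taken as growth inhibition.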
Pf growth 96h: P. falciparum growth inhibition at 96 hours; P. falciparum luciferase reporter growth, 96 h; Potency, µM (doses to about 28.7 µM), hits mostly inhibitors; hit rate 6.9% among 320,000; AID 504834
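Compounds incubated with erythrocytes infected by luciferase-expressing P. falciparum (2% hematocrit, 0.05% parasitemia final) for 96 hours, 37 C in 5% CO2. Growth inhibition scored as decreased luciferase luminescence.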
HCMV antiviral: blocks human cytomegalovirus replication; AID 1259415; hit rate 4.5% among 410,000; HFF cells, HCMV-luciferase reporter, 72 h; hits give low values; activity change, negative = inhibition, % at 57.5 µM; in the data active = activity change below about -60%; inconclusive = no clear call, values can overlap the other calls; inactive = above about -39%
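Luciferase read-out from HCMV-luciferase-infected HFFs (MOI 1 PFU/cell) 72 h post infection at 37C; compounds added after 16 h cell attachment; activity normalized between buffer-only basal and Salinomycin (10uM) inhibitor controls.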
Hits are given with their value; [ ] = remark or other dose. Rows were chosen to be rich in hits. Some 20% of all compounds tested hit in one or more screens of this group. Unless noted, calls come from the whole dose curve; as a rule, active = well fitted inhibition curve with a large enough effect; inconclusive = small, poorly fitted or top-dose-only effect, or another doubt; inactive = no such curve, though single readings can be large or run the other way.

What do the screens show for `CC(C)=CCC[C@](C)(O[C@@H]1O[C@H](CO)[C@@H](O)[C@H](O)[C@H]1O)[C@H]1CC[C@]2(C)[C@@H]1[C@H](O)C[C@@H]1[C@@]3(C)CC[C@H](O[C@@H]4O[C@H](CO)[C@@H](O)[C@H](O)[C@H]4O[C@@H]4O[C@H](CO)[C@@H](O)[C@H](O)[C@H]4O)C(C)(C)[C@@H]3[C@@H](O)C[C@]12C`?
CHX counter: inactive; Shiga inhibitor: inactive

What do the screens show for `COc1cc(-c2ccno2)ccc1S(=O)(=O)N1CCN(c2cccc(Cl)c2)CC1`?
HCMV antiviral: inactive

What do the screens show for `O=C(CCC(=O)N1CCN(c2ccc(O)cc2)CC1)c1cccs1`?
CHX counter: 30.5; Shiga inhibitor: 51.9; Pf growth 48h: 13.1µM; Pf growth 96h: 7.38µM; HCMV antiviral: inconclusive

How did N#CC1=C(N)Oc2n[nH]c(-c3ccc(F)cc3)c2C1c1ccncc1 (stereo unspecified) do in these assays?
CHX counter: inactive; Shiga inhibitor: inactive; Pf growth 48h: inactive; Pf growth 96h: inactive; HCMV antiviral: inactive

What do the screens show for `O=C(Cc1cccs1)NNC(=O)c1ccc(F)cc1`?
CHX counter: inactive; Shiga inhibitor: inactive; Pf growth 48h: inactive; Pf growth 96h: inactive; HCMV antiviral: inactive

How did O=[N+]([O-])c1ccc(Nc2ccccc2O)c2nonc12 do in these assays?
CHX counter: inactive; Shiga inhibitor: inactive; Pf growth 48h: inconclusive; Pf growth 96h: inactive; HCMV antiviral: -61

What do the screens show for `CCCN(CC(=O)Nc1ccccc1C)C(=O)c1ccc2ccccc2n1`?
Pf growth 48h: inactive; Pf growth 96h: inactive; HCMV antiviral: inactive

How did Cc1ccc(-n2nnnc2SCC(=O)c2c(N)n(C3CC3)c(=O)[nH]c2=O)cc1C do in these assays?
Pf growth 48h: inactive; Pf growth 96h: inconclusive; HCMV antiviral: inactive

What do the screens show for `O=C1/C(=C/c2ccc(O)cc2)CCc2ccc([N+](=O)[O-])cc21`?
CHX counter: inactive; Shiga inhibitor: inactive; Pf growth 48h: inactive; Pf growth 96h: inactive; HCMV antiviral: inactive

How did Cc1ccccc1-c1noc(-c2cc(-c3ccc(F)cc3)n[nH]2)n1 do in these assays?
HCMV antiviral: inactive

What do the screens show for `COC(=O)c1c(-c2cccs2)csc1NC(=O)c1ccc(Cl)cc1`?
HCMV antiviral: inactive

Results for COc1ccc(N(CC(=O)N/N=C/c2ccc(-c3ccc([N+](=O)[O-])cc3)o2)S(=O)(=O)c2ccc(C)cc2)cc1 ?
CHX counter: inactive; Shiga inhibitor: inactive; Pf growth 48h: inactive; Pf growth 96h: inactive; HCMV antiviral: -68.2

How did Cc1ccc(/C=C/S(=O)(=O)NCC(=O)OCC(=O)Nc2ccc(C(=O)N(C)C)cc2)cc1 do in these assays?
Pf growth 48h: inactive; Pf growth 96h: inconclusive; HCMV antiviral: inactive

How did CCCOC1CCCN(C(=O)c2ccc(OC)c(OC3CCN(C(C)C)CC3)c2)C1 (stereo unspecified) do in these assays?
CHX counter: 19.0; Shiga inhibitor: inactive; Pf growth 48h: inactive; Pf growth 96h: inactive; HCMV antiviral: inactive

Results for O=C(Cc1ccccc1)Nc1cccc(-c2nnc(-c3ccco3)o2)c1 ?
CHX counter: 30; Shiga inhibitor: 86; Pf growth 48h: inactive; Pf growth 96h: inactive; HCMV antiviral: inactive

What do the screens show for `CCCCCC1(C)NC(=S)N(c2ccccc2)N1` (stereo unspecified)?
CHX counter: 20; Shiga inhibitor: inactive; Pf growth 48h: inactive; Pf growth 96h: inactive[5.75 µM]; HCMV antiviral: inactive

Results for CN(C)c1nc(N)nc(CSc2nnnn2-c2ccccc2)n1 ?
CHX counter: inactive; Shiga inhibitor: inactive; Pf growth 96h: inactive; HCMV antiviral: inactive

What do the screens show for `CC(C)(C)N1C(=O)[C@H]2[C@@H](c3ccc(Br)cc3)N3C(=O)N(c4cccc(Br)c4)C(=O)[C@@]3(Cc3ccccc3)[C@H]2C1=O`?
CHX counter: inactive; Shiga inhibitor: inactive; Pf growth 48h: inconclusive; Pf growth 96h: inconclusive

How did Cc1nnc(SCc2nnc(-c3ccccc3Br)o2)s1 do in these assays?
CHX counter: 24; Shiga inhibitor: inactive; Pf growth 48h: inactive; Pf growth 96h: inconclusive; HCMV antiviral: inactive

What do the screens show for `Cc1cc(NC(=O)c2ccc(Cl)cc2)ccc1NC(=O)c1ccccc1Cl`?
CHX counter: inactive; Shiga inhibitor: inactive; Pf growth 48h: inactive; Pf growth 96h: 3.7µM; HCMV antiviral: inactive

What do the screens show for `Cc1cc(C)nc(NC(=O)CSc2nc3ccccc3o2)n1`?
CHX counter: 51; Shiga inhibitor: 58; Pf growth 96h: inactive; HCMV antiviral: inactive

Results for Cc1ccc(NC(=O)CNc2cccc(S(=O)(=O)N3CCCCC3)c2)cc1F ?
Pf growth 48h: inconclusive; Pf growth 96h: inconclusive; HCMV antiviral: inactive

How did Cc1ccc2oc(=O)c(S(=O)(=O)c3ccc(C(C)(C)C)cc3)cc2c1 do in these assays?
HCMV antiviral: inactive
